According to PubChem BioAssay AID1159580 (chemical genetic matrix, 2015):
The whole screen tested about 5,500 compounds, of which about 2,000 (36%) were called active. Inconclusive results (about 18%) are left out. No stated cut-off is given here; in the data, active means normalized growth mostly below about 0.91 (no sharp cut-off); inconclusive means no clear call, values can overlap the other calls; inactive means mostly above about 0.92. The list shows a part of the results.

Test: chemical genetic growth profiling, strain panel (AID 1159580);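 further: tested at 20 µM; growth read once vehicle control cultures reached saturation at 30 °C; 1 = growth at the plate median or of vehicle wells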
Details: growth OD

Measured: normalized growth

COc1ccc(C2CC(=O)c3ccc(OC)cc3O2)cc1 (centres undefined)
active: S. cerevisiae deletion strains, locus YKR001C, strain vps1, stronger effect = lower value 0.876 | S. cerevisiae deletion strains, locus YLR113W, strain HOG1, stronger effect = lower value 0.851 | S. cerevisiae deletion strains, locus YLR221C, strain rsa3, stronger effect = lower value 0.899 | S. cerevisiae deletion strains, locus YLR258W, strain gsy2, stronger effect = lower value 0.91 | S. cerevisiae deletion strains, locus YLR268W, strain sec22, stronger effect = lower value 0.832 | S. cerevisiae deletion strains, locus YLR320W, strain mms22, stronger effect = lower value 0.742 | S. cerevisiae deletion strains, locus YLR330W, strain CHS5, stronger effect = lower value 0.844 | S. cerevisiae deletion strains, locus YLR342W, strain FKS1 (second series), stronger effect = lower value 0.705 | S. cerevisiae deletion strains, locus YLR418C, strain cdc73, stronger effect = lower value 0.66 | S. cerevisiae deletion strains, locus YML032C, strain rad52, stronger effect = lower value 0.889 | S. cerevisiae deletion strains, locus YML120C, strain ndi1, stronger effect = lower value 0.869 | S. cerevisiae deletion strains, locus YMR205C, strain PFK2, stronger effect = lower value 0.842 | S. cerevisiae deletion strains, locus YMR263W, strain SAP30, stronger effect = lower value 0.869 | S. cerevisiae deletion strains, locus YNL071W, strain lat1, stronger effect = lower value 0.727 | S. cerevisiae deletion strains, locus YNL153C, strain GIM3, stronger effect = lower value 0.847 | S. cerevisiae deletion strains, locus YNL183C, strain NPR1, stronger effect = lower value 0.802 | S. cerevisiae deletion strains, locus YNL233W, strain BNI4, stronger effect = lower value 0.804 | S. cerevisiae deletion strains, locus YNL307C, strain MCK1, stronger effect = lower value 0.668 | S. cerevisiae deletion strains, locus YOL006C, strain TOP1, stronger effect = lower value 0.394 | S. cerevisiae deletion strains, locus YOR083W, strain WHI5, stronger effect = lower value 0.865 | S. cerevisiae deletion strains, locus YOR184W, strain ser1, stronger effect = lower value 0.799 | S. cerevisiae deletion strains, locus YOR270C, strain vph1, stronger effect = lower value 0.675 | S. cerevisiae deletion strains, locus YOR290C, strain snf2, stronger effect = lower value 0.822 | S. cerevisiae deletion strains, locus YPL051W, strain arl3, stronger effect = lower value 0.887 | S. cerevisiae deletion strains, locus YPL055C, strain LGE1, stronger effect = lower value 0.754 | S. cerevisiae deletion strains, locus YPL078C, strain atp4, stronger effect = lower value 0.888 | S. cerevisiae deletion strains, locus YPR163C, strain tif3, stronger effect = lower value 0.797 | S. cerevisiae deletion strains, locus YPR167C, strain met16, stronger effect = lower value 0.889 | S. cerevisiae deletion strains, strain wtn01, stronger effect = lower value 0.887 | S. cerevisiae strains, strain wild type, stronger effect = lower value 0.89
inactive: S. cerevisiae deletion strains, locus YKL068W, stronger effect = lower value 0.97 | S. cerevisiae deletion strains, locus YKL085W, strain MDH1 (second series), stronger effect = lower value 0.982 | S. cerevisiae deletion strains, locus YKL085W, strain MDH1, stronger effect = lower value 0.982 | S. cerevisiae deletion strains, locus YKL160W, strain elf1, stronger effect = lower value 0.908 | S. cerevisiae deletion strains, locus YKL190W, strain CNB1, stronger effect = lower value 0.948 | S. cerevisiae deletion strains, locus YKR026C, strain gcn3, stronger effect = lower value 0.931 | S. cerevisiae deletion strains, locus YKR091W, strain srl3, stronger effect = lower value 0.968 | S. cerevisiae deletion strains, locus YLL001W, strain dnm1, stronger effect = lower value 0.938 | S. cerevisiae deletion strains, locus YLL026W, stronger effect = lower value 0.932 | S. cerevisiae deletion strains, locus YLL041C, strain sdh2, stronger effect = lower value 0.958 | S. cerevisiae deletion strains, locus YLR027C, strain aat2, stronger effect = lower value 0.93 | S. cerevisiae deletion strains, locus YLR039C, strain RIC1, stronger effect = lower value 0.811 | S. cerevisiae deletion strains, locus YLR058C, strain SHM2, stronger effect = lower value 0.901 | S. cerevisiae deletion strains, locus YLR102C, strain apc9, stronger effect = lower value 0.951 | S. cerevisiae deletion strains, locus YLR262C, strain YPT6 (second series), stronger effect = lower value 0.912 | S. cerevisiae deletion strains, locus YLR262C, strain YPT6, stronger effect = lower value 0.872 | S. cerevisiae deletion strains, locus YLR342W, strain FKS1, stronger effect = lower value 0.936 | S. cerevisiae deletion strains, locus YLR357W, strain rsc2, stronger effect = lower value 0.902 | S. cerevisiae deletion strains, locus YLR370C, strain arc18, stronger effect = lower value 0.947 | S. cerevisiae deletion strains, locus YLR371W, strain rom2, stronger effect = lower value 0.938 | S. cerevisiae deletion strains, locus YLR384C, strain iki3, stronger effect = lower value 0.952 | S. cerevisiae deletion strains, locus YML016C, strain PPZ1, stronger effect = lower value 0.959 | S. cerevisiae deletion strains, locus YML124C, strain tub3, stronger effect = lower value 0.952 | S. cerevisiae deletion strains, locus YMR058W, strain fet3, stronger effect = lower value 0.932 | S. cerevisiae deletion strains, locus YMR078C, strain ctf18, stronger effect = lower value 0.93 | S. cerevisiae deletion strains, locus YMR125W, strain sto1, stronger effect = lower value 0.967 | S. cerevisiae deletion strains, locus YMR129W, stronger effect = lower value 0.956 | S. cerevisiae deletion strains, locus YMR223W, strain ubp8, stronger effect = lower value 0.92 | S. cerevisiae deletion strains, locus YMR231W, strain pep5, stronger effect = lower value 0.993 | S. cerevisiae deletion strains, locus YMR307W, strain GAS1, stronger effect = lower value 0.649 | S. cerevisiae deletion strains, locus YNL067W, strain RPL9B, stronger effect = lower value 0.87 | S. cerevisiae deletion strains, locus YNL128W, strain TEP1, stronger effect = lower value 0.9 | S. cerevisiae deletion strains, locus YNL209W, strain ssb2, stronger effect = lower value 0.965 | S. cerevisiae deletion strains, locus YNL248C, strain rpa49, stronger effect = lower value 0.921 | S. cerevisiae deletion strains, locus YNL250W, strain rad50, stronger effect = lower value 0.939 | S. cerevisiae deletion strains, locus YNL271C, strain bni1, stronger effect = lower value 0.937 | S. cerevisiae deletion strains, locus YNL298W, strain CLA4, stronger effect = lower value 0.934 | S. cerevisiae deletion strains, locus YNL322C, strain KRE1 (second series), stronger effect = lower value 0.969 | S. cerevisiae deletion strains, locus YNR049C, strain mso1, stronger effect = lower value 0.97 | S. cerevisiae deletion strains, locus YNR052C, strain pop2, stronger effect = lower value 0.944 | S. cerevisiae deletion strains, locus YOL012C, strain htz1 0.489 | S. cerevisiae deletion strains, locus YOL147C, strain pex11, stronger effect = lower value 0.94 | S. cerevisiae deletion strains, locus YOR001W, strain rrp6, stronger effect = lower value 0.917 | S. cerevisiae deletion strains, locus YOR061W, strain CKA2, stronger effect = lower value 0.955 | S. cerevisiae deletion strains, locus YOR069W, strain VPS5, stronger effect = lower value 0.979 | S. cerevisiae deletion strains, locus YOR070C, strain gyp1, stronger effect = lower value 0.934 | S. cerevisiae deletion strains, locus YOR080W, strain dia2, stronger effect = lower value 0.957 | S. cerevisiae deletion strains, locus YOR106W, strain vam3, stronger effect = lower value 0.887 | S. cerevisiae deletion strains, locus YOR136W, strain idh2, stronger effect = lower value 0.954 | S. cerevisiae deletion strains, locus YOR144C, strain elg1, stronger effect = lower value 0.938 | S. cerevisiae deletion strains, locus YOR231W, strain MKK1, stronger effect = lower value 0.881 | S. cerevisiae deletion strains, locus YOR265W, strain rbl2, stronger effect = lower value 0.952 | S. cerevisiae deletion strains, locus YOR316C, strain cot1, stronger effect = lower value 0.939 | S. cerevisiae deletion strains, locus YPL106C, strain sse1, stronger effect = lower value 0.856 | S. cerevisiae deletion strains, locus YPL240C, strain hsp82, stronger effect = lower value 0.951 | S. cerevisiae deletion strains, locus YPL241C, strain CIN2, stronger effect = lower value 0.985 | S. cerevisiae deletion strains, locus YPL256C, strain CLN2, stronger effect = lower value 0.882 | S. cerevisiae deletion strains, locus YPR119W, strain clb2, stronger effect = lower value 0.969 | S. cerevisiae deletion strains, locus YPR141C, strain kar3, stronger effect = lower value 0.975
